How the values were obtained:
[1] = molecular target: Fibroblast growth factor receptor 4 (Homo sapiens) (UniProt P22455); conditions: at 1 µM;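 note: reported figure is the averaged percent inhibition of FGFR4, from the GSK PKIS kinase screening panel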
[2] = molecular target: Tyrosine-protein kinase Fgr (Homo sapiens) (UniProt P09769); conditions: at 0.1 µM
[3] = molecular target: Tyrosine-protein kinase Fgr (Homo sapiens) (UniProt P09769); conditions: at 1 µM
[4] = molecular target: Vascular endothelial growth factor receptor 1 (Homo sapiens) (UniProt P17948); conditions: at 0.1 µM
[5] = molecular target: Vascular endothelial growth factor receptor 1 (Homo sapiens) (UniProt P17948); conditions: at 1 µM
[6] = molecular target: Receptor-type tyrosine-protein kinase FLT3 (Homo sapiens) (UniProt P36888); conditions: at 0.1 µM
[7] = molecular target: Receptor-type tyrosine-protein kinase FLT3 (Homo sapiens) (UniProt P36888); conditions: at 1 µM
[8] = test system: T1, Receptor-type tyrosine-protein kinase FLT3 (Homo sapiens), P36888 [D835Y]; conditions: at 0.1 µM
T1 sequence (whole entry): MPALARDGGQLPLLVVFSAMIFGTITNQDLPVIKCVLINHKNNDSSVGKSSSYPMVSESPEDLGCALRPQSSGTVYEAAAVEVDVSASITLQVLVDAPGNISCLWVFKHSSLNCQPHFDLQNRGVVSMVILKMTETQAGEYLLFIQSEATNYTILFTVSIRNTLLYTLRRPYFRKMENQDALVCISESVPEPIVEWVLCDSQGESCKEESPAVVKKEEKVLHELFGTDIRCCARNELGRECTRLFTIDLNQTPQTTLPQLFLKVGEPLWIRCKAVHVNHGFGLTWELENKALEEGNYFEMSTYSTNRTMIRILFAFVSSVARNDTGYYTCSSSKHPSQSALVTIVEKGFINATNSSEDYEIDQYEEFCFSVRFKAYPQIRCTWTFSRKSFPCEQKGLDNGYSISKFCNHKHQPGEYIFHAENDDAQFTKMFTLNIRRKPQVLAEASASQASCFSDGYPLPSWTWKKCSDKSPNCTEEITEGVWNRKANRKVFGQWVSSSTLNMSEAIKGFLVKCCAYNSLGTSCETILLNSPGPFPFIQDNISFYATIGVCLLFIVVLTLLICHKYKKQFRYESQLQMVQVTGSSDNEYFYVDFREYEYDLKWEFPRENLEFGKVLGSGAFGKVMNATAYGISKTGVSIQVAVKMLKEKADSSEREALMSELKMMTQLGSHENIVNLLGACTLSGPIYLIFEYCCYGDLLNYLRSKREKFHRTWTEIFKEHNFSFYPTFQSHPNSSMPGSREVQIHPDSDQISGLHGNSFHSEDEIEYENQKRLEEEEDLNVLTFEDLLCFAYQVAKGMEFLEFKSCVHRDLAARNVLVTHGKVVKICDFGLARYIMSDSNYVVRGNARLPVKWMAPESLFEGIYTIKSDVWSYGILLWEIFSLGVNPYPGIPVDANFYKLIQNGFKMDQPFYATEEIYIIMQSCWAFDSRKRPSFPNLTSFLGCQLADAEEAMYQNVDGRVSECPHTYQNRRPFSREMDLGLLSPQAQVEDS

[9] = molecular target: Non-receptor tyrosine-protein kinase TYK2 (Homo sapiens) (UniProt P29597); conditions: at 1 µM;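 note: values are mean percent inhibition of TYK2 kinase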
Chain of Non-receptor tyrosine-protein kinase TYK2 (Homo sapiens) (P29597 whole entry): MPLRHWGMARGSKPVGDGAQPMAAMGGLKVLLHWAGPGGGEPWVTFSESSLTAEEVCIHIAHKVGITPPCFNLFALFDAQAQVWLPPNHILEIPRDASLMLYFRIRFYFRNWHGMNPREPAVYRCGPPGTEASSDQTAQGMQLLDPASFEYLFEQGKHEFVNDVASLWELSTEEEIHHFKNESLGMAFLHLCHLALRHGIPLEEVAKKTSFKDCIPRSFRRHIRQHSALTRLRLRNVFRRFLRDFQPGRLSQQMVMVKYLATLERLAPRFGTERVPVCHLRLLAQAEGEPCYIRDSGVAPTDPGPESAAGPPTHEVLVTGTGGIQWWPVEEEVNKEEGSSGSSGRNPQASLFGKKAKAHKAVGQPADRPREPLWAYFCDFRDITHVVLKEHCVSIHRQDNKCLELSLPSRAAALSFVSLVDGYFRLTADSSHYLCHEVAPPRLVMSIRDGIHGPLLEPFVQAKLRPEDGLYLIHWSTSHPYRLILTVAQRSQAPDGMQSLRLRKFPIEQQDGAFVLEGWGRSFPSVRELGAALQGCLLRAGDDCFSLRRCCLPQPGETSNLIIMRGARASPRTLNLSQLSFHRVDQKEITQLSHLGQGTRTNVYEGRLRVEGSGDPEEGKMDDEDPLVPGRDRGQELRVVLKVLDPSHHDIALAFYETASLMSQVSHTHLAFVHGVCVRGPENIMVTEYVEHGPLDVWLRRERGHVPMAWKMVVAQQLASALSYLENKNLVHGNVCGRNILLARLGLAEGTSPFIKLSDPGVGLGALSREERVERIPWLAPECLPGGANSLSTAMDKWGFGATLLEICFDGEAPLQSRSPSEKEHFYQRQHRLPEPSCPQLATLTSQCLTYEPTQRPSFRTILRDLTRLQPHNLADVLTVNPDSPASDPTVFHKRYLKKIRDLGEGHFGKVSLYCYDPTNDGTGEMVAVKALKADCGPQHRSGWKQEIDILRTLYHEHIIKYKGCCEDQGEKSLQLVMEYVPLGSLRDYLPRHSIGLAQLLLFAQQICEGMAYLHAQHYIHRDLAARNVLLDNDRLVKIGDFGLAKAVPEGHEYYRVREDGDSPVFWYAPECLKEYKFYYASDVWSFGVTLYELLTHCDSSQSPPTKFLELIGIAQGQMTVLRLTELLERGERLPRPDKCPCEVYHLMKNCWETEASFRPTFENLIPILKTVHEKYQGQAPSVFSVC

[10] = molecular target: T2, Tyrosine-protein kinase receptor TYRO3 (Homo sapiens) (UniProt Q06418); conditions: at 0.1 µM
T2 sequence (whole entry): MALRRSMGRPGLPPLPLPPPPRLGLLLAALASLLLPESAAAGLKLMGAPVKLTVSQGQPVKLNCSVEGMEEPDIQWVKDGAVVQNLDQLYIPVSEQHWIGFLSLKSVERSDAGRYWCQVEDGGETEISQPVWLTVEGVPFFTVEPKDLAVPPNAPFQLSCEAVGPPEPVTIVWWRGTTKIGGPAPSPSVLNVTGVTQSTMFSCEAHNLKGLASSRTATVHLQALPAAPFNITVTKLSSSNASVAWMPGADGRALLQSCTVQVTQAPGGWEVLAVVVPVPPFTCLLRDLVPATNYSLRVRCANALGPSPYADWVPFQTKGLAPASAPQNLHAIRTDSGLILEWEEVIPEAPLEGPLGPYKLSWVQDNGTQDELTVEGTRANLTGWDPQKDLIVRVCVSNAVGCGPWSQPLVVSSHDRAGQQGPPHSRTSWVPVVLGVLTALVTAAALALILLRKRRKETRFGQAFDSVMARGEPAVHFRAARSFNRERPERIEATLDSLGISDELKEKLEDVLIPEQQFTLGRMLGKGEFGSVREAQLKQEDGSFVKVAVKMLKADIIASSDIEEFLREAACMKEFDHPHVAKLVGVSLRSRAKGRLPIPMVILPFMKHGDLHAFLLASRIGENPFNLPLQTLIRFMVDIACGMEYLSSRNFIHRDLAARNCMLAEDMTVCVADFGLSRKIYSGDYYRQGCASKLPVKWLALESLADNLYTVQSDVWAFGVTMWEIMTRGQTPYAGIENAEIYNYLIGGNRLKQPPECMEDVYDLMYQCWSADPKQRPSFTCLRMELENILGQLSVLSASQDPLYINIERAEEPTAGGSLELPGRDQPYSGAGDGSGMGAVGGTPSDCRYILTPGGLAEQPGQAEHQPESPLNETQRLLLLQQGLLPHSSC

[11] = molecular target: T2, Tyrosine-protein kinase receptor TYRO3 (Homo sapiens); conditions: at 1 µM
[12] = molecular target: Tyrosine-protein kinase Yes (Homo sapiens) (UniProt P07947); conditions: at 0.1 µM
Chain of Tyrosine-protein kinase Yes (Homo sapiens) (P07947 2-543 limits assumed): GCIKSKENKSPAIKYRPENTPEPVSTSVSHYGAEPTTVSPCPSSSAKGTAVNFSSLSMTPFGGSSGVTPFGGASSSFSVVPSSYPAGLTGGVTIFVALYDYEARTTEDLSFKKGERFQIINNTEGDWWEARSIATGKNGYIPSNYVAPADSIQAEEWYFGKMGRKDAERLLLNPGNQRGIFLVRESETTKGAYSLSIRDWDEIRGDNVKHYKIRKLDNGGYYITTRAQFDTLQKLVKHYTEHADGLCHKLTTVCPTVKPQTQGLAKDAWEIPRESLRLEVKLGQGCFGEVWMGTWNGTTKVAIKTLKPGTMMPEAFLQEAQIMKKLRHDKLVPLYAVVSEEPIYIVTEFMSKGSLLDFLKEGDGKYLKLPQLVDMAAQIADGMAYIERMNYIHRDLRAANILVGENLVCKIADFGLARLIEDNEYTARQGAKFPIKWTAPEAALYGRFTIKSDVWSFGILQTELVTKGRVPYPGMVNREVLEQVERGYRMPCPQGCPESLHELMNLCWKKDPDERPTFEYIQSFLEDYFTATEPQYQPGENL

[13] = molecular target: Tyrosine-protein kinase Yes (Homo sapiens) (UniProt P07947); conditions: at 1 µM
[14] = molecular target: T3, Tyrosine-protein kinase ZAP-70 (Homo sapiens) (UniProt P43403); conditions: at 0.1 µM
T3 sequence (whole entry): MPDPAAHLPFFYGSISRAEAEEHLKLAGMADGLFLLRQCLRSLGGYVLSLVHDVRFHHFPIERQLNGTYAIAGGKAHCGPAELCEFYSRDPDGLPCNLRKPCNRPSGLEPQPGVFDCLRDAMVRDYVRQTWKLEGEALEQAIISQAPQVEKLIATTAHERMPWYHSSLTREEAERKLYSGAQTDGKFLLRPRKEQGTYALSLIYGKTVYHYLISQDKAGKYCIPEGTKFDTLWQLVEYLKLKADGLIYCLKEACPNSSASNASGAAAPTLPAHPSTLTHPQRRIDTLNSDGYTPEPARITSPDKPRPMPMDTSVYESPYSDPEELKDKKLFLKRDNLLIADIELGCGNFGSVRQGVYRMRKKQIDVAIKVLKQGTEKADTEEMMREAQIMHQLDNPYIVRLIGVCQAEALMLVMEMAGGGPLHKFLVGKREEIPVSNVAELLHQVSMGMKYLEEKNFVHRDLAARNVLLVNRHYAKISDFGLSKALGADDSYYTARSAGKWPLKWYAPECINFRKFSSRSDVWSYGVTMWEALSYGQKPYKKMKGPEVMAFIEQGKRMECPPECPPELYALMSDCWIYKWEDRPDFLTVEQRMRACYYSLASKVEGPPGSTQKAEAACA

[15] = molecular target: T3, Tyrosine-protein kinase ZAP-70 (Homo sapiens); conditions: at 1 µM
[16] = molecular target: Serine/threonine-protein kinase B-raf (Homo sapiens) (UniProt P15056); conditions: at 0.1 µM
Chain of Serine/threonine-protein kinase B-raf (Homo sapiens) (P15056 whole entry): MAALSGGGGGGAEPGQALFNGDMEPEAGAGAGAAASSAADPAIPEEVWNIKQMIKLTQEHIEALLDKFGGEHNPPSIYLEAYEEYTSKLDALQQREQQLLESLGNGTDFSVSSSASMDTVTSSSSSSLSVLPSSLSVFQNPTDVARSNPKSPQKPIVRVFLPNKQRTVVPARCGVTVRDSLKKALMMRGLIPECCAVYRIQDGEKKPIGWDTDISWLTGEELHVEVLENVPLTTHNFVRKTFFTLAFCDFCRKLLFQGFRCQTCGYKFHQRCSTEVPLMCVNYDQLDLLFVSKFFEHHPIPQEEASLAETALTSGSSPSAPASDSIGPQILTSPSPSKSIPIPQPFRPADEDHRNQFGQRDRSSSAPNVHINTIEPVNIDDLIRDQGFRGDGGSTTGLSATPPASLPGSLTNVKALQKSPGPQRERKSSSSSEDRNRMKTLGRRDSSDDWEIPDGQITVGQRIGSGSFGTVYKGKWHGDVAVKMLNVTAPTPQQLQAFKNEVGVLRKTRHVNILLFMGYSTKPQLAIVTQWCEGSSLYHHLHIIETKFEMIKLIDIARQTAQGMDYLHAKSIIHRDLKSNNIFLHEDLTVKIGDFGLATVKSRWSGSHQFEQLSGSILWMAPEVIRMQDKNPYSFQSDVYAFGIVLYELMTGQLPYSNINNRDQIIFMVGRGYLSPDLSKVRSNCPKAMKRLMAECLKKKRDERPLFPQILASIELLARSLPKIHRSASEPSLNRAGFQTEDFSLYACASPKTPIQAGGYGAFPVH

[17] = molecular target: Serine/threonine-protein kinase B-raf (Homo sapiens) (UniProt P15056); conditions: at 1 µM
[18] = test system: Serine/threonine-protein kinase B-raf (Homo sapiens), P15056 [V600E]; conditions: at 0.1 µM
Chain of Serine/threonine-protein kinase B-raf (Homo sapiens), P15056 [V600E] (P15056 whole entry V600E): as the sequence (P15056 whole entry) above, with V600E counted along it

[19] = test system: Serine/threonine-protein kinase B-raf (Homo sapiens), P15056 [V600E]; conditions: at 1 µM
[20] = molecular target: RAF proto-oncogene serine/threonine-protein kinase (Homo sapiens) (UniProt P04049); conditions: at 0.1 µM;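 note: values are mean CRAF kinase inhibition from profiling of the GSK Published Kinase Inhibitor Set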
Chain of RAF proto-oncogene serine/threonine-protein kinase (Homo sapiens) (P04049 whole entry): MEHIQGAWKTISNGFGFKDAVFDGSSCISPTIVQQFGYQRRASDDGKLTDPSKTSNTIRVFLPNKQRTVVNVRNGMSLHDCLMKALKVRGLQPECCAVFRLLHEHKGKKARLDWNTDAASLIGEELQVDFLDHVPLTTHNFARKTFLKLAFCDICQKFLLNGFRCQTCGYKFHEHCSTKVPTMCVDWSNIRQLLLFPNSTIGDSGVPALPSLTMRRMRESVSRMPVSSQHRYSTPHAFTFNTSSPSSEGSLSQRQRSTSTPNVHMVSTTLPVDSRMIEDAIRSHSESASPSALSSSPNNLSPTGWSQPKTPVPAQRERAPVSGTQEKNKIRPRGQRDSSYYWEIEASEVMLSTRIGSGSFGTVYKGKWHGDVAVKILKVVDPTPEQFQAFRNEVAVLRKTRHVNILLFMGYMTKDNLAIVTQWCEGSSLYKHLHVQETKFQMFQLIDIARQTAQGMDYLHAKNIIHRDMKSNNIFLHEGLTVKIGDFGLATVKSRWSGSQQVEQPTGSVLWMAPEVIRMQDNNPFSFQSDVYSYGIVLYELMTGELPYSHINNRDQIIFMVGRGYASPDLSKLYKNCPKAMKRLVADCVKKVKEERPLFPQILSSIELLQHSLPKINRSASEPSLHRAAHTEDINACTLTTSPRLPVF

Chain of Fibroblast growth factor receptor 4 (Homo sapiens) (P22455 22-802 limits assumed): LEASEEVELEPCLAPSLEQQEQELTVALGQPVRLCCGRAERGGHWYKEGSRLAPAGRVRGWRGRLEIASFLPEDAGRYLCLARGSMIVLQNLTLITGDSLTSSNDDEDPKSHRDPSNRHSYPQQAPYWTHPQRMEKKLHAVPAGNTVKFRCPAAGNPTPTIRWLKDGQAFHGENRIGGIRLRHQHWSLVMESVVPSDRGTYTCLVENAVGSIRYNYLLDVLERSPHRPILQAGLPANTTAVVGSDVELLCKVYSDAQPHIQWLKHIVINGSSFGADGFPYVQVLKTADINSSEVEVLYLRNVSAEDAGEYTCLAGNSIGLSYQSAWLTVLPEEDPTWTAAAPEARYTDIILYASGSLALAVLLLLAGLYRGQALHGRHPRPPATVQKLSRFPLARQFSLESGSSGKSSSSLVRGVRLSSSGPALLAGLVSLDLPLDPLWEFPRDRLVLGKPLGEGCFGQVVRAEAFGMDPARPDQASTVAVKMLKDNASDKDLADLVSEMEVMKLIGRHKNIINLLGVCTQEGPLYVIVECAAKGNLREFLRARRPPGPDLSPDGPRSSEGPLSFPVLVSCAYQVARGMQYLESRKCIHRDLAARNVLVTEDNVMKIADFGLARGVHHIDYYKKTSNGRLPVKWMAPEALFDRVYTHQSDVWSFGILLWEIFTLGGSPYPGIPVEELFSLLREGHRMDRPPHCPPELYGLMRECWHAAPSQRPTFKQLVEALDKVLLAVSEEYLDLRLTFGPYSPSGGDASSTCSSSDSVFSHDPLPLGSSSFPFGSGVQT
Chain of Tyrosine-protein kinase Fgr (Homo sapiens) (P09769 2-529 limits assumed): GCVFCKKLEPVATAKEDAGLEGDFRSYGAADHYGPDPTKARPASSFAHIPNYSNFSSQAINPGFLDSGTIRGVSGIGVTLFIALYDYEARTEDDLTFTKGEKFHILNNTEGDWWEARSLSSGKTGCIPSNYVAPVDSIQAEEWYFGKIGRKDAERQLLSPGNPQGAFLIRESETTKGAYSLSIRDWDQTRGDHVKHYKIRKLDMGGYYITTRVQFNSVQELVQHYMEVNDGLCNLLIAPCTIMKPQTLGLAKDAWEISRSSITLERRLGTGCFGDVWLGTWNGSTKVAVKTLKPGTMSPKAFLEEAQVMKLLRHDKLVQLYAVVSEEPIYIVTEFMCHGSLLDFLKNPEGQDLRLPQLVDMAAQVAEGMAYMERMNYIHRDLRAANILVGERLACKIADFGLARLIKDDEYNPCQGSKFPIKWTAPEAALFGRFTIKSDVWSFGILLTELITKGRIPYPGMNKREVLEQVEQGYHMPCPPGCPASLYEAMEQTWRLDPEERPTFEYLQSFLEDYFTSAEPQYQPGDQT

Row | SMILES | inhibition [1] [%] | inhibition [2] [%] | inhibition [3] [%] | inhibition [4] [%] | inhibition [5] [%] | inhibition [6] [%] | inhibition [7] [%] | inhibition [8] [%] | inhibition [9] [%] | inhibition [10] [%] | inhibition [11] [%] | inhibition [12] [%] | inhibition [13] [%] | inhibition [14] [%] | inhibition [15] [%] | inhibition [16] [%] | inhibition [17] [%] | inhibition [18] [%] | inhibition [19] [%] | inhibition [20] [%]
1 | COc1cc2ncn(-c3cc(OCCc4ccccc4)c(C(N)=O)s3)c2cc1OC | 2 | -0.62 | 7.7 | 1.49 | 4.71 | 0.81 | 7.46 | 0.74 | -2.99 | 0.78 | 0.83 | 1.03 | 4.7 | 0.43 | 0.59 | 3.24 | 3.36 | 3.25 | 3.42 | 0.38
2 | O=C(Nc1n[nH]c2nc(-c3ccco3)ccc12)C1CC1 | 2.6 | 0.22 | 4.92 | 1.05 | 7.88 | 0.89 | 9.22 | -0.89 | -1.09 | 2.23 | 8.73 | 0.35 | 0.02 | 0.28 | 0.47 | 1.98 | 3.43 | 1.17 | 4.38 | 4.75
3 | CCc1ccc(Oc2nccc(-c3c(-c4ccc(F)cc4)ncn3C3CCNCC3)n2)cc1 | 1.42 | 2.39 | 6.95 | 2.69 | 3.25 | 5.16 | 5.11 | -2.28 | -1.9 | 1.15 | 1.06 | 4.27 | 7.31 | -0.22 | -4.21 | 4.48 | 10.2 | 4.23 | 8.72 | 1.49
4 | COC(=O)Nc1nc2ccc(Sc3ccc(NC(=O)Nc4cc(C(F)(F)F)ccc4F)cc3)cc2[nH]1 | -0.24 | 1.66 | 3.71 | 4.5 | 37.7 | 4.87 | 32.6 | – | 0.01 | 1.03 | 21.9 | -0.49 | 5.58 | 3.14 | -0.65 | 1.01 | 14.8 | -0.53 | 17.5 | -1.08
5 | CN(C)CCOc1ccc(-c2cc(-c3ccc4c(c3)CCC4=NO)c(-c3ccncc3)o2)cc1 | -1.71 | 1.5 | 7.33 | -0.18 | -0.16 | -0.73 | -1.89 | -7.59 | 0.1 | -0.87 | 2.92 | 2.18 | 9.45 | -2.95 | 0.13 | 48.5 | 85 | 56.3 | 86.2 | -4.4
6 | CCS(=O)(=O)c1ccc(OC)c(Nc2ncc(-c3ccccc3Cl)o2)c1 | 4.03 | 3.37 | 17 | 3.73 | 13.8 | 2.1 | 21.1 | 7.14 | -1.06 | 5.33 | 42.6 | 8.95 | 39.3 | 2.78 | -0.17 | 0.55 | 0.2 | 0.25 | 0.86 | 0.78
7 | NS(=O)(=O)c1ccc(Nc2cc(-c3ccc(O)c(F)c3)n[nH]2)cc1 | 0.53 | 0.78 | 13.7 | 2.34 | 14.3 | 33.7 | 79.4 | 5.5 | 5.71 | 8.31 | 52.3 | -3.77 | 11.7 | – | – | -4.38 | -2.42 | -4.83 | -3.52 | -4.11

From ChEMBL document CHEMBL1961873, “Compounds: GSK PKIS; Assays: Nanosyn kinase panel” (2012)
